Results taken from ChEMBL document CHEMBL4296182, “CO-ADD screening of NIH NCI Diversity Set V”.
For part of these data: Entries with a potency or affinity are not part of this list.

Assays:
Staphylococcus aureus = assay: Antibacterial activity against Staphylococcus aureus MRSA ATCC 43300 (CO-ADD:GP_020); MIC in CAMBH media using NBS plates, by Resazurin F(560/590); type: functional; conditions: Concentration 20 uM, ASSAY_TEST Inhibition of Bacterial Growth, detection method Resazurin, Fluorescence (ex560/em590), MEDIA CAMHB, plate type 384well, CORNING #3640, time 18 hr
Acinetobacter baumannii = assay: Antibacterial activity against Acinetobacter baumannii ATCC 19606 (CO-ADD:GN_034); MIC in CAMBH media using NBS plates, by Resazurin F(560/590); type: functional; conditions: Concentration 20 uM, ASSAY_TEST Inhibition of Bacterial Growth, detection method Resazurin, Fluorescence (ex560/em590), MEDIA CAMHB, plate type 384well, CORNING #3640, time 18 hr
Escherichia coli = assay: Antibacterial activity against Escherichia coli ATCC 25922 (CO-ADD:GN_001); MIC in CAMBH media using NBS plates, by Resazurin F(560/590); type: functional; conditions: Concentration 20 uM, ASSAY_TEST Inhibition of Bacterial Growth, detection method Resazurin, Fluorescence (ex560/em590), MEDIA CAMHB, plate type 384well, CORNING #3640, time 18 hr
Klebsiella pneumoniae = conditions: Concentration 20 uM; ASSAY_TEST Inhibition of Bacterial Growth; detection method Absorption (OD600); MEDIA CAMHB; plate type 384well; NBS; CORNING #3640; time 18 hr
Candida albicans = conditions: 20 µM
Cryptococcus neoformans = conditions: Concentration 20 uM; ASSAY_TEST Inhibition of Fungal Growth; detection method Resazurin; Absorption (OD600-OD570); plate type 384well; NBS; CORNING #3640

CC(=O)Oc1ccc2cc(-c3ccccc3)c(=O)oc2c1
Inhibition (Staphylococcus aureus): 19.48% | Inhibition (Acinetobacter baumannii): 8.94% | Inhibition (Escherichia coli): -2.31% | Inhibition (Klebsiella pneumoniae): 17.84% | Inhibition (Candida albicans): 4.89% | Inhibition (Cryptococcus neoformans): -3.36%

c1ccc2cc(OCCOCCOc3ccc4ccccc4c3)ccc2c1
Inhibition (Staphylococcus aureus): 11.38% | Inhibition (Acinetobacter baumannii): 0.36% | Inhibition (Escherichia coli): 5.4% | Inhibition (Klebsiella pneumoniae): 11.21% | Inhibition (Candida albicans): 5.37% | Inhibition (Cryptococcus neoformans): -6.02%

O=C1c2cccc3cc([N+](=O)[O-])cc(c23)C(=O)N1CCN1CCCC1 [PINAFIDE]
Inhibition (Staphylococcus aureus): -1.04% | Inhibition (Acinetobacter baumannii): 10.65% | Inhibition (Escherichia coli): -8.19% | Inhibition (Klebsiella pneumoniae): 5.33% | Inhibition (Candida albicans): 0.21% | Inhibition (Cryptococcus neoformans): -7.33%

Cc1cc(NC(=O)Nc2cc(F)ccc2F)no1
Inhibition (Staphylococcus aureus): -1.77% | Inhibition (Acinetobacter baumannii): -0.21% | Inhibition (Escherichia coli): 10.41% | Inhibition (Klebsiella pneumoniae): 7.53% | Inhibition (Candida albicans): 2.67% | Inhibition (Cryptococcus neoformans): -5.29%

Clc1nc(Cl)nc(-c2cn(-c3ccccc3)c3ccccc23)n1
Inhibition (Staphylococcus aureus): 19.15% | Inhibition (Acinetobacter baumannii): 12.32% | Inhibition (Escherichia coli): 3.43% | Inhibition (Klebsiella pneumoniae): 3.41% | Inhibition (Candida albicans): -0.1% | Inhibition (Cryptococcus neoformans): 5.66%

O=C(NC1(N2CCOCC2)CC1)c1ccc(Cl)cc1
Inhibition (Staphylococcus aureus): 6.77% | Inhibition (Acinetobacter baumannii): -6.57% | Inhibition (Escherichia coli): -5.43% | Inhibition (Klebsiella pneumoniae): 3.34% | Inhibition (Candida albicans): 2.83% | Inhibition (Cryptococcus neoformans): -0.42%

Cc1nc2nc(C(F)(F)F)[nH]c2nc1C
Inhibition (Staphylococcus aureus): 10.93% | Inhibition (Acinetobacter baumannii): 9.55% | Inhibition (Escherichia coli): -5.58% | Inhibition (Klebsiella pneumoniae): 7.77% | Inhibition (Candida albicans): 3.03% | Inhibition (Cryptococcus neoformans): -5.2%

N=C(N)NC(=N)Nc1ccc(O)cc1
Inhibition (Staphylococcus aureus): 11.3% | Inhibition (Acinetobacter baumannii): -14.34% | Inhibition (Escherichia coli): 13.43% | Inhibition (Klebsiella pneumoniae): 0.41% | Inhibition (Candida albicans): 0.07% | Inhibition (Cryptococcus neoformans): -11.16%

O=C1CCCC1C(=O)Nc1ccc2ccccc2c1 (stereo unspecified)
Inhibition (Staphylococcus aureus): 9.31% | Inhibition (Acinetobacter baumannii): 10.21% | Inhibition (Escherichia coli): -4.09% | Inhibition (Klebsiella pneumoniae): 17.7% | Inhibition (Candida albicans): 10.3% | Inhibition (Cryptococcus neoformans): -1.69%

Cc1ccc2c(c1)C(=C(C#N)C#N)CCN2
Inhibition (Staphylococcus aureus): 5.58% | Inhibition (Acinetobacter baumannii): 12.47% | Inhibition (Escherichia coli): 3.17% | Inhibition (Klebsiella pneumoniae): 22.07% | Inhibition (Candida albicans): 3.21% | Inhibition (Cryptococcus neoformans): -7.98%

O=C1OCC/C1=C\OCCCO/C=C1\CCOC1=O
Inhibition (Staphylococcus aureus): -12.85% | Inhibition (Acinetobacter baumannii): -4.57% | Inhibition (Escherichia coli): -5.06% | Inhibition (Klebsiella pneumoniae): 8.79% | Inhibition (Candida albicans): -0.38% | Inhibition (Cryptococcus neoformans): -11.43%

Nc1ccn(C2OC(CCl)C(O)C2O)c(=O)n1 (stereo unspecified)
Inhibition (Staphylococcus aureus): 16.82% | Inhibition (Acinetobacter baumannii): -8.52% | Inhibition (Escherichia coli): 10.09% | Inhibition (Klebsiella pneumoniae): 13.7% | Inhibition (Candida albicans): 0.99% | Inhibition (Cryptococcus neoformans): -4.88%

N#Cc1nnn2c1nc(N)c1c(Cl)cccc12
Inhibition (Staphylococcus aureus): 11.84% | Inhibition (Acinetobacter baumannii): 9.93% | Inhibition (Escherichia coli): 2.46% | Inhibition (Klebsiella pneumoniae): 14.13% | Inhibition (Candida albicans): 1.33% | Inhibition (Cryptococcus neoformans): -4.78%

CC(C)(C)n1nc(C2CC2)cc1NC(=O)Nc1ccccc1
Inhibition (Staphylococcus aureus): 5.22% | Inhibition (Acinetobacter baumannii): -11.36% | Inhibition (Escherichia coli): 8.62% | Inhibition (Klebsiella pneumoniae): 7.92% | Inhibition (Candida albicans): 1.47% | Inhibition (Cryptococcus neoformans): -6.02%

NC(=O)NC1NC(=O)NC1=O (stereo unspecified) [ALLANTOIN]
Inhibition (Staphylococcus aureus): 12.16% | Inhibition (Acinetobacter baumannii): -7.41% | Inhibition (Escherichia coli): 9.38% | Inhibition (Klebsiella pneumoniae): 18.45% | Inhibition (Candida albicans): 2.26% | Inhibition (Cryptococcus neoformans): -7.8%

O=C(Nc1ccc2ncccc2c1)Nc1ccc2ncccc2c1
Inhibition (Staphylococcus aureus): 9.01% | Inhibition (Acinetobacter baumannii): -26.89% | Inhibition (Escherichia coli): 13.25% | Inhibition (Klebsiella pneumoniae): 9.25% | Inhibition (Candida albicans): 0.58% | Inhibition (Cryptococcus neoformans): -19.53%

Cc1cc(C)c(C#N)c(Sc2nc(C)c([N+](=O)[O-])c(C)c2C#N)n1
Inhibition (Staphylococcus aureus): 33.8% | Inhibition (Acinetobacter baumannii): 4.2% | Inhibition (Escherichia coli): 1.58% | Inhibition (Klebsiella pneumoniae): 21.76% | Inhibition (Candida albicans): 8.27% | Inhibition (Cryptococcus neoformans): 2.92%

CCOC(=O)c1cc(-c2ccccc2)nc2ccc(C)cc12 [NEOCINCHOPHEN]
Inhibition (Staphylococcus aureus): 2.82% | Inhibition (Acinetobacter baumannii): 5.48% | Inhibition (Escherichia coli): -14.74% | Inhibition (Klebsiella pneumoniae): 14.7% | Inhibition (Candida albicans): 9.92% | Inhibition (Cryptococcus neoformans): 24.59%

Oc1ccc(Nc2ccc3ccccc3c2)cc1
Inhibition (Staphylococcus aureus): -6.35% | Inhibition (Acinetobacter baumannii): -10.62% | Inhibition (Escherichia coli): -3.9% | Inhibition (Klebsiella pneumoniae): 4.89% | Inhibition (Candida albicans): 3.31% | Inhibition (Cryptococcus neoformans): -6.09%

CC1=C2C3OC(=O)C(C)C3CCC2(C)C=C(Cl)C1=O (stereo unspecified)
Inhibition (Staphylococcus aureus): -4.99% | Inhibition (Acinetobacter baumannii): -5.14% | Inhibition (Escherichia coli): -9.28% | Inhibition (Klebsiella pneumoniae): 10.19% | Inhibition (Candida albicans): 1.04% | Inhibition (Cryptococcus neoformans): -2.81%

Cc1ccccc1N=C(S)Nc1ccccn1
Inhibition (Staphylococcus aureus): -11.3% | Inhibition (Acinetobacter baumannii): 17.16% | Inhibition (Escherichia coli): -8.87% | Inhibition (Klebsiella pneumoniae): 16.17% | Inhibition (Candida albicans): 15.5% | Inhibition (Cryptococcus neoformans): 4.14%
